# Where “and” joins values, the source holds several entries; their conditions need not be identical. Equal entries are not always repeated. Records with an inconclusive call do not appear. Some structures have more than one record in an assay (separate samples or runs), and their calls can disagree. Calls of active or inactive are those of the source. The calls were made as follows: active = hit-call score of the fitted dose curve at least 0.9, where 1 is the maximum; inconclusive = response in the unintended direction; inactive = score below 0.9.
# Columns and labels:
# [1] = molecular target: human Thyroid hormone Receptor beta (TRb), THRB (gene 7068) (UniProt P10828); assay: ATG_hTRb_XSP1: Attagene TRANS-FACTORIAL Multi-Species (XSP1) HepG2 Assay for human Thyroid hormone Receptor beta (TRb) (AID 2283808)
# Chain of human Thyroid hormone Receptor beta (TRb), THRB (gene 7068) (P10828 whole entry, looked up, the tested form may be a part): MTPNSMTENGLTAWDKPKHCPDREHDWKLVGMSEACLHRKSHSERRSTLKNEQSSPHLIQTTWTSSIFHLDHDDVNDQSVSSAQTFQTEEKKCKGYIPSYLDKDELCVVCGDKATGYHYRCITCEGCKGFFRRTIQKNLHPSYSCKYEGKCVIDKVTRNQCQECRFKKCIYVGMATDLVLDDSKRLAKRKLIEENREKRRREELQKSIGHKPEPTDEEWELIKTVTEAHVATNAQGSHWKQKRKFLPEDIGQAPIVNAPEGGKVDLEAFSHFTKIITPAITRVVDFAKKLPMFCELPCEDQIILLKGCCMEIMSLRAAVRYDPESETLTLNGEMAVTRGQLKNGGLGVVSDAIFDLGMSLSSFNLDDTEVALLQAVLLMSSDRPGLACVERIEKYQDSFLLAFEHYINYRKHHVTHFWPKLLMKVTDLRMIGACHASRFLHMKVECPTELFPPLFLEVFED
# Outline: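 HepG2 cells transiently transfected with reporter units driving GAL4-UAS reporters for chimeric NR-Gal4 proteins; 24 h chemical exposure with 3 nM 6-alpha-fluorotestosterone present. Reporter mRNA quantified by RT-PCR and capillary electrophoresis, gain of signal versus DMSO.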
# [2] = molecular target: zebrafish Thyroid Hormone Receptor beta (TRb), thrb (gene 30607) (UniProt Q9PVE4); assay: ATG_zfTRb_XSP1: Attagene TRANS-FACTORIAL Multi-Species (XSP1) HepG2 Assay for zebrafish Thyroid Hormone Receptor beta (TRb) (AID 2283809)
# Chain of zebrafish Thyroid Hormone Receptor beta (TRb), thrb (gene 30607) (Q9PVE4 whole entry, looked up, the tested form may be a part): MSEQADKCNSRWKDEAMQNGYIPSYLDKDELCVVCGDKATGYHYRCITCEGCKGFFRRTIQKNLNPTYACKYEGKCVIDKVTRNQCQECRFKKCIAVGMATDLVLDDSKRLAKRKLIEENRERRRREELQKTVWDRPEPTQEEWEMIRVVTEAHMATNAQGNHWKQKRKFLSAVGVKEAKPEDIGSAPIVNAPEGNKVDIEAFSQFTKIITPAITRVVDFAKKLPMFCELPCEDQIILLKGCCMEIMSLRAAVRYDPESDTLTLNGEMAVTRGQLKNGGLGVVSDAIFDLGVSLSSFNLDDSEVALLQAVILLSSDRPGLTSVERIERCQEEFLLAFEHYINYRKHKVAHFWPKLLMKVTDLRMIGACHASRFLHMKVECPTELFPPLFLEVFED
# Outline: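 HepG2 cells transiently transfected with multiplexed GAL4-UAS reporter units expressing chimeric zebrafish TRb–Gal4. Dosed 24 h with 3 nM 6-alpha-fluorotestosterone present; reporter mRNA measured by RT-PCR, HpaI digestion and capillary electrophoresis; gain of signal versus DMSO.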
# [3] = ATG_M_06_XSP2: Attagene TRANS-FACTORIAL Multi-Species (XSP2) HepG2 Assay for M06 Transcription Factor (Internal Marker) (AID 2283811);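 also: internal background marker reporter mRNA measured by RT-PCR and capillary electrophoresis; hits are increases in signal above the DMSO baseline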
# Outline: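 HepG2, multiplexed reporter transfection; 24 h dosing; AR stimulated with 3 nM 6-alpha-fluorotestosterone + 1.5 nM norgestrel; RNA → RT-PCR → 6-FAM primer extension → HpaI → CE. Positive direction vs DMSO.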
# [4] = tested on: turtle Estrogen Receptor (ERa), gene 101933533; assay: ATG_trERa_XSP2: Attagene TRANS-FACTORIAL Multi-Species (XSP2) HepG2 Assay for turtle Estrogen Receptor (ERa) (AID 2283812);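 also: human HepG2 liver cells transiently expressing turtle ERa-Gal4 chimeric receptor; actives raise reporter signal above DMSO so AC50 reflects agonist activity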
# Outline: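 HepG2 cells transiently transfected with GAL4-UAS reporter units expressing turtle ERa-Gal4 chimera. Reporter mRNA measured after 24 h dosing by RT-PCR, fluorescent labelling and capillary electrophoresis; gain of signal fitted versus DMSO.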
# [5] = molecular target: Estrogen receptor beta (Homo sapiens) (UniProt Q92731); assay: ATG_hERb_XSP2: Attagene TRANS-FACTORIAL Multi-Species (XSP2) HepG2 Assay for human Estrogen Receptor (ERb) (AID 2283813);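 also: actives raise reporter mRNA above DMSO so AC50 reflects agonist induction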
# Chain of Estrogen receptor beta (Homo sapiens) (Q92731 whole entry, looked up, the tested form may be a part): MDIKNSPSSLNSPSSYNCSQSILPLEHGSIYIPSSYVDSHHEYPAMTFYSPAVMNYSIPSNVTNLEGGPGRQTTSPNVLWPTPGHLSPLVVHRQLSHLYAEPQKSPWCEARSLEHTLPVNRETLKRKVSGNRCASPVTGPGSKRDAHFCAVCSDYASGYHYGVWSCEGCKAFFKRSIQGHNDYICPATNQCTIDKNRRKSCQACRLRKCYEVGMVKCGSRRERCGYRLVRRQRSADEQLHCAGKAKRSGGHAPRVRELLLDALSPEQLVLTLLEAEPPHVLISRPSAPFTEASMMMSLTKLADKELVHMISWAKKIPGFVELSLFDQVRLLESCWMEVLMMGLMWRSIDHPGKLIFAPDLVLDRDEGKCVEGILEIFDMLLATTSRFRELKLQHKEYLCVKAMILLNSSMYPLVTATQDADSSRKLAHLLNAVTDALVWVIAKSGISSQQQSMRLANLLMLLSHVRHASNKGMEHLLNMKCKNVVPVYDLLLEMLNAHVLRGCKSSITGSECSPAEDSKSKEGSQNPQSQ
# Outline: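 HepG2 cells transiently transfected with GAL4-UAS reporter units and chimeric human ERb-Gal4, 24 h exposure. Reporter mRNA quantified by RT-PCR with FAM labelling, HpaI digestion and capillary electrophoresis; gain of signal versus DMSO.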
# [6] = tested on: turtle Androgen Receptor (AR), gene 101947425; assay: ATG_trAR_XSP2: Attagene TRANS-FACTORIAL Multi-Species (XSP2) HepG2 Assay for turtle Androgen Receptor (AR) (AID 2283815)
# Outline: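 HepG2 cells transiently transfected with GAL4-UAS reporter units for chimeric NR-Gal4 receptors; 24 h dosing in presence of 3 nM 6-alpha-fluorotestosterone and 1.5 nM norgestrel. Reporter mRNA by RT-PCR and capillary electrophoresis, gain of signal versus DMSO.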
# [7] = molecular target: zebrafish Thyroid Hormone Receptor alpha (TRa), thraa (gene 30670) (UniProt Q98867); assay: ATG_zfTRa_XSP1: Attagene TRANS-FACTORIAL Multi-Species (XSP1) HepG2 Assay for zebrafish Thyroid Hormone Receptor alpha (TRa) (AID 2283807)
# Chain of zebrafish Thyroid Hormone Receptor alpha (TRa), thraa (gene 30670) (Q98867 whole entry, looked up, the tested form may be a part): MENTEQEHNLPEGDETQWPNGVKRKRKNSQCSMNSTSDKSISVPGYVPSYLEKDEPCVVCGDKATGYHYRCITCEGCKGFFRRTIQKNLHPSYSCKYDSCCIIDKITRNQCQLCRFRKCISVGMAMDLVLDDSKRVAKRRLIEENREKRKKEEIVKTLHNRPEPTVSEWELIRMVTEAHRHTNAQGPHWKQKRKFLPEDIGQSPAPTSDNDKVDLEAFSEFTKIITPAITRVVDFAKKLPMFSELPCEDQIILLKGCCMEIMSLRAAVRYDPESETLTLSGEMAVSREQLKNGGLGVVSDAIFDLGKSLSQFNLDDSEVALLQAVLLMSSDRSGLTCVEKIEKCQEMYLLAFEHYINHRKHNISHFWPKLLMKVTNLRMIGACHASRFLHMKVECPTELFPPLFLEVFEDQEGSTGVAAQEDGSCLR
# Outline: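 HepG2 cells transiently transfected with GAL4-UAS reporter units including a zebrafish TRa–Gal4 chimera, dosed 24 h with 3 nM 6-alpha-fluorotestosterone present. Reporter mRNA quantified by RT-PCR and capillary electrophoresis; gain versus DMSO.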
# [8] = ATG_XTT_Cytotoxicity_XSP1: Cytotoxicity Assessment in the Attagene TRANS-FACTORIAL Multi-Species (XSP1) HepG2 Assay (AID 2283810)
# Outline: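 XTT viability readout taken at 24 hours post-dosing in HepG2 liver cells co-treated with 3 nM 6-alpha-fluorotestosterone. Signal loss relative to DMSO controls reflects cytotoxicity.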
# [9] = molecular target: zebrafish Estrogen Receptor (ER1), esr1 (gene 259252) (UniProt P57717); assay: ATG_zfER1_XSP2: Attagene TRANS-FACTORIAL Multi-Species (XSP2) HepG2 Assay for zebrafish Estrogen Receptor (ER1) (AID 2283816)
# Chain of zebrafish Estrogen Receptor (ER1), esr1 (gene 259252) (P57717 whole entry, looked up, the tested form may be a part): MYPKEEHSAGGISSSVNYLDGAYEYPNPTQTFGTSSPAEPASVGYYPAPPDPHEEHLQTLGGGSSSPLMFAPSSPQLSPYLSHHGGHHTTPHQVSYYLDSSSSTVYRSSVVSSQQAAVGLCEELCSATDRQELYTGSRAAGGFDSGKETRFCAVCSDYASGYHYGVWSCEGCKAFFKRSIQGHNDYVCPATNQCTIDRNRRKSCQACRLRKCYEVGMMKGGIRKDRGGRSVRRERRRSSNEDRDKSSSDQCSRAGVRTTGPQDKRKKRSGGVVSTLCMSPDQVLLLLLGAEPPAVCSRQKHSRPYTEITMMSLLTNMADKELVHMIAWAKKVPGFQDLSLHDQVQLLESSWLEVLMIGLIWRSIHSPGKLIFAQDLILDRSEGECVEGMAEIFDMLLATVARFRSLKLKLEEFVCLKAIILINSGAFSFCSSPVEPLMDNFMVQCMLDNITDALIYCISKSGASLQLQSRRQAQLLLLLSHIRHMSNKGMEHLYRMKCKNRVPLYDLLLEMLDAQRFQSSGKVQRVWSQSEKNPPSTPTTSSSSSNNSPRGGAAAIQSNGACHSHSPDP
# Outline: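 HepG2 cells transiently transfected with a GAL4-UAS reporter and a chimeric zebrafish ER1-Gal4 construct, dosed 24 h. Reporter mRNA quantified by RT-PCR, labelling, HpaI digestion and capillary electrophoresis, relative to DMSO.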
# [10] = molecular target: GAL4 Transcription Factor (Internal Marker), GAL4 (gene 855828) (UniProt P04386); assay: ATG_GAL4_XSP2: Attagene TRANS-FACTORIAL Multi-Species (XSP2) HepG2 Assay for GAL4 Transcription Factor (Internal Marker) (AID 2283814);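 also: GAL4 reporter mRNA background control in MRTU transfected cells not a receptor target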
# Chain of GAL4 Transcription Factor (Internal Marker), GAL4 (gene 855828) (P04386 whole entry, looked up, the tested form may be a part): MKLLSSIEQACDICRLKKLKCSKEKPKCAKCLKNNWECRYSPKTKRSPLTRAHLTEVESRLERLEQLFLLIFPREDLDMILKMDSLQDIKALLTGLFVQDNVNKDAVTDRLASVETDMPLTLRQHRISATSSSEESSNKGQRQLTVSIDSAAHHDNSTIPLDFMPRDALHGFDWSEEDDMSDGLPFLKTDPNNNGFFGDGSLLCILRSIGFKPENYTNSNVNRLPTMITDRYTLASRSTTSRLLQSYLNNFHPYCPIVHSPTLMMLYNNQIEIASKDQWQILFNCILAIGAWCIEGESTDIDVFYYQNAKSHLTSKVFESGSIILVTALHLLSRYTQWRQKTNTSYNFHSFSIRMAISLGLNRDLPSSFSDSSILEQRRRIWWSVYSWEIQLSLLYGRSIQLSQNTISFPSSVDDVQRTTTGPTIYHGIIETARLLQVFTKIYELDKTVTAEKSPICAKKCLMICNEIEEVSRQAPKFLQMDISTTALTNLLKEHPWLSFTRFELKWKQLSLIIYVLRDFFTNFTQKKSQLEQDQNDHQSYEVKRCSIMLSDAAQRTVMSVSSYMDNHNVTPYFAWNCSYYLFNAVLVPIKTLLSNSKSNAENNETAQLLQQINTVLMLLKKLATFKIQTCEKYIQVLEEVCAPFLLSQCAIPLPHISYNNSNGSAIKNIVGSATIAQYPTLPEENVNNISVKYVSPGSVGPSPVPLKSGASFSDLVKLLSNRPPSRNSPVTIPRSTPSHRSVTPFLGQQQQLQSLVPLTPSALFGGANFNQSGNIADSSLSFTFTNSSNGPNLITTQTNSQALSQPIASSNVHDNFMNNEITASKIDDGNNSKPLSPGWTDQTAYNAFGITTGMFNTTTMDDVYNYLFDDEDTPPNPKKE
# Outline: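 HepG2 cells transiently transfected with GAL4-UAS reporter units, stimulated with 3 nM 6-alpha-fluorotestosterone plus 1.5 nM norgestrel, dosed 24 h. Reporter mRNA by RT-PCR/capillary electrophoresis; gain-of-signal fit versus DMSO, background control.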
structure (smiles),measurement,setting,value
CC1(C)C(C=C(Cl)Cl)C1C(=O)OC(C#N)c1cccc(Oc2ccccc2)c1 (centres undefined),outcome,[1],inactive
same,outcome,[2],inactive
same,outcome,[3],inactive
same,AC50,[4],18 µM (active)
same,outcome,[5],inactive
same,outcome,[6],inactive
COP(=S)(OC)Oc1ccc([N+](=O)[O-])c(C)c1,outcome,[7],inactive
same,outcome,[1],inactive
same,outcome,[2],inactive
same,outcome,[8],inactive
same,outcome,[3],inactive
same,AC50,[4],31.9 µM (active)
same,AC50,[5],47.5 µM (active)
same,outcome,[9],inactive
CCN(CC)C(=O)C(C)Oc1cccc2ccccc12 (centres undefined),outcome,[1],inactive
same,outcome,[2],inactive
same,outcome,[8],inactive
same,outcome,[3],inactive
same,AC50,[4],10.5 µM (active)
same,outcome,[5],inactive
same,outcome,[9],inactive
C=C(C)CN(CC)c1c([N+](=O)[O-])cc(C(F)(F)F)cc1[N+](=O)[O-],outcome,[3],inactive
same,AC50,[4],4.03 µM (active) and 12.5 µM (active)
same,outcome,[5],inactive
same,outcome,[9],inactive
COP(=S)(OC)SCn1nnc2ccccc2c1=O,outcome,[3],inactive
same,AC50,[4],16.4 µM (active)
same,outcome,[4],inactive
same,outcome,[5],inactive
same,outcome,[10],inactive
same,outcome,[9],inactive
CC1(C)CCC(=Cc2ccc(Cl)cc2)C1(O)Cn1cncn1 (centres undefined),outcome,[7],inactive
same,outcome,[1],inactive
same,outcome,[2],inactive
same,outcome,[8],inactive
same,outcome,[4],inactive
same,outcome,[5],inactive
same,outcome,[10],inactive
same,outcome,[9],inactive
CC(C)NC(=O)N1CC(=O)N(c2cc(Cl)cc(Cl)c2)C1=O,outcome,[1],inactive
same,outcome,[2],inactive
same,outcome,[8],inactive
same,outcome,[3],inactive
same,outcome,[4],inactive
same,outcome,[10],inactive
same,outcome,[9],inactive
Cc1c(COC(=O)[C@@H]2[C@H](/C=C(\Cl)C(F)(F)F)C2(C)C)cccc1-c1ccccc1,outcome,[7],inactive
same,AC50,[4],38.7 µM (active)
same,outcome,[5],inactive
same,outcome,[10],inactive
same,outcome,[9],inactive
N#Cc1c[nH]cc1-c1cccc2c1OC(F)(F)O2,outcome,[3],inactive
same,AC50,[4],2.37 µM (active) and 1.02 µM (active)
same,AC50,[9],25.9 µM (active)
CSC(=O)c1c(C(F)F)nc(C(F)(F)F)c(C(=O)SC)c1CC(C)C,outcome,[2],inactive
same,outcome,[8],inactive
same,outcome,[4],inactive
same,outcome,[10],inactive
same,outcome,[9],inactive

# Source: PubChem BioAssay (EPA / NIEHS)
